Source: PubChem BioAssay (National Center for Advancing Translational Sciences (NCATS))
An excerpt weighted towards active compounds, which were near 12% of everything screened.
NS1 function inh: blocks influenza NS1 protein function. Potency, µM (top dose mostly 46.1 µM), inactives show at the highest dose activity, positive = more growth. 270,000 tested, 0.4% active. AID 2326; calls by dose curve; further: actives are rising curves; nearly all actives have a fitted effect of over 50% in size
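S. cerevisiae expressing influenza A NS1, grown in glucose, washed, then diluted 1:100 into pH 6.0 -URA galactose medium with 23 nl compound. Growth recovery read as OD600; NS1-free strain serves as control.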
SARS PLP yeast: SARS-CoV PLP inhibition in yeast; 330,000 tested, 0.19% active; S. cerevisiae expressing SARS-CoV PLpro, growth rescue; Potency, µM (titrated, usually from 32.9 µM), inactives show top-dose activity, positive = growth rescue, hits mostly activators; calls by dose curve; further: 0% is about no effect; nearly all actives have a fitted effect of over 55% in size
Pf growth 96h: P. falciparum growth inhibition at 96 hours | Potency, µM (series often up to 28.7 µM), for inactives: at the top dose activity change, negative = inhibition, usual class: inhibitors | 320,000 tested, 6.9% active | P. falciparum luciferase reporter growth, 96 h | AID 504834; further: on the % scale 0 is the no-effect control and ±100 the full control effect
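Two parasite generations (96 h, 37 C, 5% CO2) of compound exposure in infected erythrocytes (0.05% parasitemia, 2% hematocrit). Luciferase-reporter P. falciparum; decreased luminescence indicates inhibited growth, aimed at apicoplast-acting delayed death.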
AMA1 RON2 block: disrupts binding of P. falciparum AMA1 to RON2. AlphaScreen AMA1-biotinylated RON2 peptide binding. 360,000 tested, 0.2% active. Potency, µM (top dose mostly 58.2 µM), for the others: top-dose activity change, negative = inhibition, hits mostly inhibitors. AID 720542;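 further: 0% = vehicle wells and -100% = peptide control; nearly all actives have a fitted effect of over 45% in size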
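AMA1 (3D7) with his tag at 25 nM final met compounds first, then biotinylated RON2 peptide at 25 nM; detection used donor plus acceptor beads, 10 µg/mL apiece, read by AlphaScreen after 30 min at room temperature.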
HCV inh: blocks hepatitis C virus; Huh7.5.1 HCVcc-Cre infection, luciferase reporter, 44 h; Potency, µM (highest dose often 41.8 µM), without a hit: at the top dose activity change, negative = inhibition, usual class: inhibitors; 340,000 tested, 3.4% active; further: on the % scale 0 is the no-effect control and ±100 the full control effect
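Antiviral activity was scored by luciferase reporter output from cells infected with HCVcc-Cre (~0.5 moi) in presence of compound, 44 h infection period, cells seeded 1,000/well 4 h prior.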
Pf growth 48h: P. falciparum growth inhibition at 48 hours (one generation); 310,000 tested, 5.9% active; P. falciparum luciferase growth in erythrocytes, 48 h; AID 504832; Potency, µM (highest dose often 28.7 µM), without a hit: at the highest dose activity change, negative = inhibition, actives largely listed as inhibitors; further: on the % scale 0 is the no-effect control and ±100 the full control effect
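Erythrocytes infected with P. falciparum carrying an integrated firefly luciferase reporter (2% hematocrit, 0.1% parasitemia final) were exposed to compounds in RPMI 1640 with 0.5% Albumax at 37 C, 5% CO2. Growth inhibition was scored as reduced luminescence.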
The depositor's hits bear a star; ? = inconclusive; / = not tested or not shown; [ ] = another dose, or the depositor's remark. Unless noted, the call rests on the fitted dose curve; in most records, active means well fitted curve in the direction sought with a large enough effect; inconclusive means small, poorly fitted or top-dose-only effect, or another doubt; inactive means no such curve, though single readings can be large; an effect the other way counts as inactive or inconclusive. Potency means the concentration at half of the fitted maximal effect.

SMILES	NS1 function inh	SARS PLP yeast	Pf growth 96h	AMA1 RON2 block	HCV inh	Pf growth 48h
COC(=O)[C@@H]1C[C@@H]2CC[C@@H](O)C[C@@H]2N1Cc1ccccc1OS(=O)(=O)c1ccc(C)cc1	-0.4%	-2.3%	?	-6.5%	-0.7%	10.4µM*
COC(=O)c1[nH]c2cccc(Cl)c2c1NC(=O)CN1CCCCC1C (stereo unspecified)	-4.9%	1.0%	4.15µM*	17.7%	-8.0%	?
O=S(=O)(CCc1ccncc1)C1Cc2cccc3cccc1c23 (stereo unspecified)	?	0.7%	0.3%	0.0%	-25.6%	3.9%
O[C@]1(c2ccccc2)c2ccccc2NC2=NCCN21	0.0%	/	/	/	/	/
COc1ccc(NC(=O)CNc2ccccc2C(C)=O)cc1S(=O)(=O)N1CCOCC1	/	1.6%	/	0.5%	-22.0%	/
CC(=O)Nc1nc2c(s1)C(=O)NCCC2	0.7%	-0.1%	78.0%	-6.4%	10.7%	14.8%
CCOC(=O)c1c(C)n(Cc2ccco2)c2ccc(OC)cc12	-8.4%	0.1%	/	5.4%	12.6µM*	0.0%
COC(=O)/C=C1\N/C(=N\c2nc(C)cc(C)n2)N(c2ccc(C)c(C)c2)C1=O	12.2%	14.9%	?	22.1%	-5.0%	0.8%
Cc1ccc(S(=O)(=O)N2CCCC2CNC(=O)C(=O)Nc2ccc(F)cc2)cc1 (stereo unspecified)	/	-11.6%	?	1.9%	?	?
Cc1c(C(=O)NCC2COc3ccccc3O2)oc2ccc(S(=O)(=O)N(C)C3CCCCC3)cc12 (stereo unspecified)	22.3%	0.0%	/	-5.8%	6.9%	9.28µM*
Cc1c(N=N/C(C(=O)Nc2ccccc2)=C(/O)c2ccccc2)c(=O)n(-c2ccccc2)n1C	/	2.0%	3.7µM*	50.6%	-27.8%	?
CCCc1cc(=O)oc2cc(OC(C)C(=O)NCC3CCC(C(=O)O)CC3)ccc12 (stereo unspecified)	4.3%	3.2%	?	17.0%	-7.0%	-13.3%
Cc1ccc(C(=O)Nc2ccc3ccccc3c2)cc1	-7.1%	-7.8%	?	0.4%	-23.5%	132.3%
O=C(c1ccccc1)c1ccc(OCC(O)CN2CCN(S(=O)(=O)N3CCCCC3)CC2)cc1 (stereo unspecified)	-7.6%	8.2%	5.22µM*	-7.4%	?	/
COc1ccc(C)cc1Nc1n[n+](-c2ccccc2)c(-c2ccc(OC)c(OC)c2OC)s1	-0.7%	2.4%	1.04µM*	58.2%	9.9%[8.37 µM]	?
O=C(O)CCNc1ncnc2nc[nH]c12	3.5%	/	/	/	/	/
O=[N+]([O-])c1cccc(CN2CCN(Cc3ccc(Cl)cc3)CC2)c1	/	-2.1%	0.1%	?	10µM*	12.1%
Cc1noc(C)c1COc1ccccc1C(=O)NNC(=O)C(C)Oc1ccccc1F (stereo unspecified)	/	-5.6%	-5.9%	95.8%	?	6.5%
Cc1ccc2nc(SCC(=O)OCc3ccccc3)nc(=O)n2c1	/	0.4%	4.5%	-17.1%	5.1%	3.2%
O=[N+]([O-])c1cccc(CN2CC=C(c3ccc(F)cc3)CC2)c1	-16.7%	-2.5%	10.4µM*	-24.1%	-16.4%	-5.9%
O=C1c2cccc(OCC(=O)N3N=C(c4cccs4)CC3c3ccc(F)cc3)c2CCN1Cc1cccnc1 (stereo unspecified)	-30.1%	2.1%	?	-5.4%	?	1.47µM*
Cc1ccc(C(CCNC(C)c2cccs2)c2ccco2)cc1 (stereo unspecified)	-7.6%	-1.2%	?	0.0%	-7.4%	10.4µM*
CCN(CC)S(=O)(=O)N1CCC(C(=O)NCC2COc3ccccc3O2)CC1 (stereo unspecified)	-6.9%	-0.6%	475.7%	1.8%	?	?
CCOc1ccccc1N1CCN(CC(=O)N(C)CC(=O)Nc2ccccc2CC)CC1	/	/	/	-6.6%	/	/
O=C(Nc1cc(S(=O)(=O)N2CCCCC2)ccc1Cl)c1ccc(F)cc1	/	-20.0%	?	8.6%	?	?
SMILES	NS1 function inh	SARS PLP yeast	Pf growth 96h	AMA1 RON2 block	HCV inh	Pf growth 48h
CCN(CC)c1ccc(/C=N/Nc2ccc(C)cc2)c(O)c1	12.5%	?	?	?	3.4%	-3.9%
COc1ccc(C)cc1NC(=O)CSc1nnc(COc2ccc(Cl)cc2)n1Cc1ccco1	-52.9%	-20.3%	?	-23.1%	?	?
Cc1cc(NCc2ccccc2)nc(-c2ccccc2O)n1	-81.7%	-28.1%	49.5%	27.9%	?	?
C=C1C(=O)O[C@H]2[C@H]1[C@H](OC(=O)/C(C)=C\C)C[C@]1(CO1)[C@@H]1[C@H](OC(C)=O)C=C(C)[C@]21O	/	/	/	7.7%	-31.1%	/
COc1ccc(N2CCN(c3ccnc4cc(Cl)ccc34)CC2)cc1	6.5%	-4.9%	7.38µM*	-18.3%	?	?
Cc1c(C(=O)NCc2ccccc2)sc(=O)n1Cc1ccccc1F	/	/	/	-1.5%	/	/
CCN(CC)CCCNC(=O)c1cc(-c2ccc(Cl)c(Cl)c2)on1	-21.6%	-4.7%	-20.5%	-9.5%	1.41µM*	10.4µM*
O=[N+]([O-])c1ccn(-c2nc(-c3cccs3)cc(C(F)(F)F)n2)n1	/	-10.7%	?	-4.6%	?	-22.0%
Cc1ccc(/C=N/NC(=O)CSc2nc3ccccc3c(=O)n2-c2ccccc2)s1	28.6%	-16.2%	?	-3.9%	-3.6%	?
COC(=O)c1[nH]c2ccccc2c1NC(=O)CN1CCCCCC1	4.5%	7.6%	?	8.7%	?	/
CSc1ccc(CNC(=O)C(C)n2nc(C)c3c(C)n(-c4ccccc4)nc3c2=O)cc1 (stereo unspecified)	11.7%	-7.0%	36.8%	-8.0%	?	-21.3%
CCN1C[C@@H]2[C@@H]3C(=O)N(C)C(=O)[C@@H]3[C@](Cc3ccccc3)(C1=O)N2C(=O)c1ccc(Cl)c(Cl)c1	/	/	/	-2.5%	9.2%	/
COCCOCC(O)CN1CCN(c2ccc(C)cc2)CC1 (stereo unspecified)	2.2%	7.4%	?	14.1µM*	7.9%	-6.0%
Cc1ccc(-n2c(C)cc(C(=O)OCC(=O)N(C)C3CCS(=O)(=O)C3)c2C)cc1 (stereo unspecified)	-7.7%	5.6%	42.1%	-1.4%	-4.7%	1.65µM*
COc1cc(C(C(=O)NC2CCCCC2)N(C(=O)Cc2c[nH]c3ccccc23)c2ccccc2C)cc(OC)c1OC (stereo unspecified)	?	-1.7%	?	-8.3%[11.6 µM]	17.8%	13.1µM*
O=C(Nc1ccc2ccccc2c1)c1ccc(Cl)cc1	13.4%	12.8%	5.22µM*	7.0%	-0.3%	221.7%
Cc1occc1C(=O)NC1CCCN(Cc2ccc(Cl)cc2)C1 (stereo unspecified)	5.6%	-3.3%	29.0%	1.6%	?	-6.5%
